# Source: PubChem BioAssay AID651717 (Broad Institute, 2012)
# Screen size: about 1,200 compounds; about 950 (79%) were called active. The set was probably picked from earlier hits. A selection follows. Entries with a potency or affinity are not part of this list. Values without a mark were called inactive.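 How the source made its calls: active means signal rises and fitted curve reaches 40% activity at or below the top valid tested dose, in every replicate test; inconclusive means replicate tests give mixed calls; inactive means the rest, including activity in the opposite direction.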
# Assay: Bmi1-luciferase reporter activators in mESC, dose response, esBAF inhibitor project, mouse embryonic stem cells, cherry-pick (AID 651717);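 further: luciferase knocked into Bmi1 locus with EF-1a renilla as cell number control; rising ratio signals esBAF inhibition which derepresses Bmi1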
# Conditions: firefly/renilla ratio, 24 h, stronger effect = higher value; at 35 µM unless noted
row,Structure (SMILES),max activity
1,O=C(O)C/C(=C\c1cc(Br)cs1)c1nc2ccccc2o1,31.8%
2,Cc1cccc(N2CCN(C(=O)c3ccc4nc(N5CCCCC5)sc4c3)CC2)c1C,-28.5%
3,O=C(CSc1nnc(Nc2ccccc2F)s1)Nc1cccc(S(=O)(=O)N2CCCCC2)c1,20.6% [at 16 µM]
4,C[C@H](CO)N1C[C@H](C)[C@@H](CN(C)Cc2ccncc2)Oc2c(NC(=O)Nc3ccc4c(c3)OCO4)cccc2C1=O,39.5% [at 0.26 µM]
5,O=C1CCC[C@@H]2C[C@@]3(C[C@@H]4CCN1[C@H]24)Nc1cc(Cl)c(Cl)cc1NC3=NCc1ccccc1,15.2% [at 4.2 µM]
6,CCCCC(=O)c1c(O)c2ccccc2oc1=O,28.9%
7,O=C(Nc1ccc(F)c(Cl)c1)c1ccccc1NC(=O)C1CCCCC1C(=O)O (stereo not drawn),26.5%
8,O=C(O)CCN1C(=O)/C(=C\c2cccc(OCC(=O)Nc3ccc(Cl)cc3)c2)SC1=S,38%
9,O=S(=O)(/N=C(/Nc1nc2ccccc2s1)c1ccccc1)c1ccccc1,34.6% [at 16 µM]
10,Clc1ccc(CSc2ncn(-c3ccccc3)n2)cc1,27%
11,Cc1cc(C)n2nc(SCc3nnc(SCc4ccccc4C)s3)nc2n1,26.5%
12,CN(C)Cc1c(O)ccc2c(=O)c(-c3ccc(Cl)cc3)coc12,24.4%
13,C[C@H](CO)N1C[C@H](C)[C@@H](CN(C)C(=O)Nc2ccc3c(c2)OCO3)Oc2c(NS(=O)(=O)c3cn(C)cn3)cccc2C1=O,30.6%
14,COc1ccc2c(c1OC)C(=O)OC2Nc1nc(-c2cc3cc([N+](=O)[O-])ccc3oc2=O)cs1 (stereo not drawn),38.4%
15,O=C(NN=C1CCCC1)c1ccccc1O,17.2% [at 4.2 µM]
16,CCOc1ccc(/C=N/NC(=O)c2ccccc2O)cc1CN1CC2CC(C1)c1cccc(=O)n1C2 (stereo not drawn),21.1% [at 16 µM]
17,C[C@H](CO)N1C[C@H](C)[C@H](CN(C)C(=O)Nc2ccccc2)OCCCC[C@H](C)Oc2ccc(NC(=O)Nc3ccc4c(c3)OCO4)cc2C1=O,-15.5% [at 0.26 µM]
18,COc1ccc(-c2noc(C3CCCN(C(=O)Nc4ccccc4)C3)n2)cc1 (stereo not drawn),16.1%
19,C[C@H]1CN([C@@H](C)CO)C(=O)c2cc(NC(=O)Cc3ccccc3)ccc2O[C@H]1CN(C)C(=O)Nc1ccc2c(c1)OCO2,21% [at 0.5 µM]
20,CN(C)c1ccc(C(=O)Nc2cccc(S(=O)(=O)NC3=NCCCCC3)c2)cc1,11.6% [at 16 µM]
21,CCOC(=O)C1CCN(Cc2nc3ccc([N+](=O)[O-])cc3c(=O)n2-c2ccc(OC)cc2OC)CC1,8.71% [at 4.2 µM]
22,COc1ccc(CCC(=O)N/N=C/c2ccc3c(c2)OCO3)cc1,7.2%
23,O=C(Nc1cccc(F)c1)Nc1cccc(Cl)c1,39.5% [at 16 µM]

row,Structure (SMILES),max activity
1,COc1ccc(NC(=O)Nc2cccc3c2O[C@@H](CN(C)C(=O)Nc2cccc4ccccc24)[C@H](C)CN([C@@H](C)CO)C3=O)cc1,22.8%
2,C[C@H]1CN([C@@H](C)CO)C(=O)c2cc(NS(=O)(=O)c3ccc(F)cc3)ccc2O[C@@H]1CN(C)C(=O)Nc1ccc2c(c1)OCO2,3.44% [at 4.2 µM]
3,C[C@H](CO)N1C[C@H](C)[C@H](CN(C)C(=O)NC2CCCCC2)OCCCC[C@H](C)Oc2ccc(NC(=O)Nc3ccc4c(c3)OCO4)cc2C1=O,27%
4,C[C@H]1CCCCO[C@H](CN(C)C(=O)NC2CCCCC2)[C@@H](C)CN([C@@H](C)CO)C(=O)c2cc(NC(=O)Nc3ccc4c(c3)OCO4)ccc2O1,10.1%
5,Cc1c(Cl)cccc1N1C(=O)CC(N(O)c2ccccc2)C1=O (stereo not drawn),13.3%
6,Cc1ccc(S(=O)(=O)Nc2cccc3c2O[C@H](CN(C)C(=O)Nc2ccc4c(c2)OCO4)[C@@H](C)CN([C@H](C)CO)C3=O)cc1,-41% [at 16 µM]
7,O=C(OCc1ccccc1)N1CCC2CC1c1ccc(/C=C/CCCCl)cc12 (stereo not drawn),-25.2% [at 16 µM]
8,C[C@@H]1CN([C@@H](C)CO)C(=O)c2cccc(NC(=O)Nc3ccccc3)c2O[C@H]1CN(C)C(=O)Nc1ccc2c(c1)OCO2,-14.4%
9,C[C@H]1CN([C@@H](C)CO)C(=O)c2cccc(NC(=O)Nc3ccccc3)c2O[C@@H]1CN(C)C(=O)Nc1ccc2c(c1)OCO2,-6.52%
10,Cc1ccc(S(=O)(=O)Nc2cccc3c2O[C@@H](CN(C)C(=O)Nc2ccc4c(c2)OCO4)[C@H](C)CN([C@@H](C)CO)C3=O)cc1,-16.1%
11,C[C@@H]1CN([C@H](C)CO)C(=O)c2cccc(NC(=O)Nc3ccc4c(c3)OCO4)c2O[C@H]1CN(C)Cc1ccccc1,36.6% [at 0.26 µM]
12,CO[C@@H]1CN(C)C(=O)c2ccc(NC(=O)Nc3cccc(F)c3)cc2OC[C@@H](C)N(C(=O)Nc2c(C)noc2C)C[C@H]1C,7.7% [at 0.56 µM]
13,O=C(NCc1cccs1)c1cc2c(s1)-c1ccccc1OC2,20.6% [at 8 µM]
14,CCCOc1c(Br)cc(C2C3=C(CCCC3=O)N(CC)C3=C2C(=O)CCC3)cc1OC,-53.8% [at 16 µM]
15,Cc1ccc(CN2CN(S(=O)(=O)c3cccs3)c3nc4ccccc4nc32)cc1,-38.8%
16,O=C(O)c1ccc(NCc2cccnc2)cc1,12.2%
17,C[C@@H]1CN([C@@H](C)CO)C(=O)c2c(c3ccccc3n2C)-c2ccccc2CO[C@@H]1CN(C)C(=O)Nc1ccc2c(c1)OCO2,-11.1%
18,C[C@@H]1CCCCO[C@@H](CN(C)S(=O)(=O)c2cn(C)cn2)[C@@H](C)CN([C@@H](C)CO)C(=O)c2cc(NC(=O)Nc3ccc4c(c3)OCO4)ccc2O1,3.24% [at 30 µM]
19,CC1CCN(c2ccc(C(=O)NCc3cccs3)cn2)CC1,20.2% [at 8 µM]
20,COc1ccc(CN2C[C@@H](C)[C@H](OC)CN(C)C(=O)c3ccc(NC(=O)c4nc5ccccc5s4)cc3OC[C@H]2C)cc1,13.2% [at 3.8 µM]
21,COc1ccc(N(CCC(=O)NCCc2ccccc2)S(=O)(=O)c2ccc(C)cc2C)cc1,24.7% [at 8 µM]
22,Cc1ccc(CNC(=O)c2cccc3c2C(=O)c2ccc(N4CCC(C)CC4)cc2S3(=O)=O)cc1,-5.88% [at 0.5 µM]
23,O=C(NCc1cccs1)Nc1cccc(Cl)c1,-20.3%

row,Structure (SMILES),max activity
1,C[C@@H]1CN([C@@H](C)CO)C(=O)c2cccc(NC(=O)Nc3ccc4c(c3)OCO4)c2O[C@H]1CN(C)Cc1ccc(Cl)c(Cl)c1,-35% [at 18 µM]
2,C/C(=N\NC(=O)c1ccc(Cn2cc(Br)cn2)o1)c1ccc(NC(=O)c2ccoc2C)cc1,18.3% [at 16 µM]
3,Cc1cccc(-c2nnc(-c3cccc(NC(=O)Cc4cccs4)c3)o2)c1,34.9%
4,Cc1ccc(S(=O)(=O)Nc2cccc(-c3ccc(N4CCCCCC4)nn3)c2)c(C)c1,27.4% [at 4.2 µM]
5,Cc1ccc(S(=O)(=O)Nc2cccc(-c3ccc(N4CCCCCC4)nn3)c2)cc1,29.4% [at 4.2 µM]
6,C[C@@H]1CN([C@@H](C)CO)S(=O)(=O)c2ccc(-c3ccc(F)cc3)cc2O[C@H]1CN(C)C(=O)C1CC1,-26.9%
7,C[C@H]1CCCCO[C@H](CN(C)C(=O)Nc2ccc(F)cc2)[C@@H](C)CN([C@@H](C)CO)C(=O)c2cc(NC(=O)Nc3ccc4c(c3)OCO4)ccc2O1,-13.8% [at 8 µM]
8,C[C@H](CO)N1C[C@H](C)[C@H](CN(C)Cc2ccncc2)OCCCC[C@H](C)Oc2ccc(NC(=O)Nc3ccc4c(c3)OCO4)cc2C1=O,-10.9%
9,C[C@H]1CCCCO[C@@H](CN(C)Cc2ccncc2)[C@@H](C)CN([C@@H](C)CO)C(=O)c2cc(NC(=O)Nc3ccc4c(c3)OCO4)ccc2O1,-19.5%
10,C[C@@H]1CCCCO[C@@H](CN(C)Cc2ccncc2)[C@@H](C)CN([C@@H](C)CO)C(=O)c2cc(NC(=O)Nc3ccc4c(c3)OCO4)ccc2O1,11%
11,C[C@H](CO)N1C[C@H](C)[C@@H](CN(C)Cc2ccc(-c3ccccc3)cc2)Oc2c(NC(=O)Nc3ccc4c(c3)OCO4)cccc2C1=O,-20.6%
12,CCc1c(C(=O)Nc2ccc(C)c(C)c2)[nH]c(C)c1C(C)=O,13.1% [at 4.2 µM]
13,O=C(CNc1ccc(Br)cc1)c1ccc(Br)s1,12.9% [at 4.2 µM]
14,COc1ccc2oc(C(=O)OCC(=O)Nc3ccc(C)c(S(=O)(=O)N4CCOCC4)c3)c(C)c2c1,34.7%
15,C[C@H](CO)N1C[C@H](C)[C@@H](CN(C)C(=O)Nc2ccc(F)cc2)OCCCC[C@H](C)Oc2ccc(NC(=O)Nc3ccc4c(c3)OCO4)cc2C1=O,15.2% [at 8 µM]
16,Cc1ccc(-n2nc(C(=O)c3ccccc3)n3c(=O)cc(-c4ccccc4)nc23)cc1,5.74% [at 16 µM]
17,CC(C)c1ccc(NC(=O)C(c2ccccc2)N2CC(=O)Nc3ccccc32)cc1 (stereo not drawn),10.6%
18,Cc1ccc(C(=O)Nc2nc(=O)n(C(=O)c3ccccc3C)s2)cc1,38.3% [at 16 µM]
19,C[C@@H]1CN([C@@H](C)CO)C(=O)c2cc(NC(=O)Nc3ccc4c(c3)OCO4)ccc2O[C@H]1CN(C)C(=O)Nc1ccc(C(F)(F)F)cc1,-14.9%
20,C[C@@H]1CN([C@@H](C)CO)C(=O)c2cc(NC(=O)Nc3ccc4c(c3)OCO4)ccc2O[C@@H](C)CCCCO[C@@H]1CN(C)C(=O)Nc1ccc2c(c1)OCO2,18.2%
21,C[C@H](CO)N1C[C@H](C)[C@@H](CN(C)C(=O)Nc2ccc3c(c2)OCO3)OCCCC[C@H](C)Oc2ccc(NC(=O)Nc3ccc4c(c3)OCO4)cc2C1=O,12.8%
22,C[C@@H]1CCCCO[C@@H](CN(C)C(=O)Nc2ccc3c(c2)OCO3)[C@H](C)CN([C@H](C)CO)C(=O)c2cc(NC(=O)Nc3ccc4c(c3)OCO4)ccc2O1,17.2% [at 16 µM]
